Measurements published in PubChem BioAssay AID1508600 (Functional Genomics Laboratory (NCATS/FGL), 2020).
The campaign covered roughly 53,000 sequences. About 3,700 (7%) were called active.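 How the source made its calls: active means gene knockdowns whose robust z-score for IL-1 alpha signal is at least 2 or at most -2, so actives lie on both sides; inactive means the rest.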 Many of the other results were omitted from the sample, so actives are more common in it than they were.

Experiment: Components of the Cytosolic LPS Sensing Pathway: Gene Identification via Genome-wide siRNA Screen
Settings: RAW264.7 macrophages, IL-1a HTRF, actives lie on both sides, screened at 100 nM (by protocol), cells primed 5 h with Pam3CSK4 first
Text: Non-canonical inflammasome activation by cytosolic LPS is a critical component of the host response to Gram-negative bacterial infection, however we lack a comprehensive understanding of the cellular processes that control this pathway. Here we describe a genome-wide siRNA screen to identify genes regulating the mouse macrophage IL-1 alpha response to cytosolic LPS.
RAW264.7 cells were maintained in complete DMEM media, comprising DMEM with 4.5 g/L glucose, 10% FBS (Gemini Bio-Products, West Sacramento, CA), 2 mM Glutamine (Lonza) and 20 mM HEPES (Lonza), hereafter complete DMEM.
The RNAi screen was conducted in 384-well format using the Ambion Silencer Mouse Genome siRNA Library (#4391425), which consists of three unique, nonoverlapping, nonpooled siRNAs for each of 17,000 gene targets. siRNA reagents ([…]) were stamped into 384-well white flat-bottom microplates (Corning, 3570) using a Velocity11 VPrep liquid handling system (Agilent) integrated into a BioCel robotic platform (Agilent) in columns 1-22, leaving columns 23-24 empty for negative (Ambion, Negative control #1) and positive (mouse Casp4) controls, respectively. The median value of each plate's negative control column was used to normalize sample wells, and the positive control was used to assess transfection efficiency and assay performance.
Lipofectamine RNAiMAX Transfection Reagent ([…]; Invitrogen) was added in […] serum-free, antibiotic-free media to plate wells using a Thermo Scientific Matrix WellMate and Microplate Stacker. Plates were incubated for 45 min at room temperature to allow for the sufficient formation of siRNA-lipid complexes. Cells were seeded at a density of 1x10^4 cells per well in 20 microL media containing 20% (vol/vol) FBS without antibiotics. The final concentration of siRNA in each well was 100 nM. Cells were cultured for 48h at 37 degrees C in 5% CO2 before addition of […] of TLR ligand Pam3CSK4 for 5 hours. The medium was then removed, replaced with […] growth media and cell were transfected with […] of LipidA and TransIT-TKO (Mirus) for 24 hour. At the end of the LipidA treatment, […] of supernatant was transferred to a 384 Greiner Bio-one non-binding low volume plate and […] of IL-1a HTRF reagent (Cisbio, 62MIL1APEH) was added and incubated at room temperature overnight. The plates were read on an EnVision plate reader (PerkinElmer). Cell viability was measured by adding 20ul Cell Titer Glo to the original plate and running a luminescence read on the EnVision. The quantified IL-1a signal for each siRNA gene-targeted well was divided by the median of the negative control wells and multiplied by 100 to achieve a negative control normalized value for each well/siRNA. This normalized value was then used to generate a robust z-score by first taking the log of each value and then by subtracting the median and dividing by the […].

Row | Sequence | z-score
1 | CGCAUAAUGGAUGAGAGGATT against Mef2a | 0.871 (inactive)
2 | CCCAGACAUUACAUGGCCUTT against Cldn6 | -0.935 (inactive)
3 | AUUCGGGAAAAUUUUAGACTT against Rbfox3 | -0.171 (inactive)
4 | GGACCAGGGCAAAAUAUGATT against Pate6 | 0.727 (inactive)
5 | CCCUAUUUGUCAACGAUUATT against Lrrc24 | -0.662 (inactive)
6 | GGAAAGUUUGCACUGUAAATT against Tiam2 | -0.207 (inactive)
7 | GGACAUUGACCUGUUCGGCTT against Eef1d | 0.952 (inactive)
8 | GGAUGAAAGCAAAGACAAGTT against Zscan21 | 2.63 (active)
9 | GCUAGAAAUAAGGCUGCACTT against Plekhg6 | -1.2 (inactive)
10 | CCAAUAUCUCCAAAUAGAATT against Atp8b1 | -0.974 (inactive)
11 | GCCUUAUUACUGACCUUUUTT against Smarcd2 | 1.77 (inactive)
12 | GGUAUUAGCAAUUUUCUGGTT against Olfr619 | -0.681 (inactive)
13 | GGUUGAGUUGGAUGACCUUTT against Lsm10 | -1.91 (inactive)
14 | GGAAGAAAAGACUUAUCGUTT against Jkamp | -0.663 (inactive)
15 | GGCUGAAGAGAUUGUCAAUTT against Aars | -0.392 (inactive)
16 | GGUUCACAUCCUCCUCAGATT against Twist2 | 1.08 (inactive)
17 | CCUAGAGGAUUCAGAUCAATT against Pnmal1 | 2.24 (active)
18 | GGAAAACUGCGUUUGGAAATT against Neil3 | 0.387 (inactive)
19 | GGAUUGCUGUAAAAUACAATT against Cdkn2aipnl | 2.16 (active)
20 | GCUUCCUAGAUCAUGACUGTT against Ube2g2 | -0.318 (inactive)
21 | GGGACGUGUUAAAAAGGGCTT against Cldn5 | 0.0829 (inactive)
22 | GGAAUAUCACCAAACCAAATT against 2310057J18Rik | -1.08 (inactive)

Row | Sequence | z-score
23 | GCACGUGGAUCCUAACAAGTT against Exd1 | -1.84 (inactive)
24 | GGCAAACAAAUGGUUUGUUTT against Zfp324 | -0.544 (inactive)
25 | GGCUACGAUCCUACAGUGGTT against Rhebl1 | -0.283 (inactive)
26 | GGAUUAUGGUCUCAUUGUCTT against Exd2 | 0.0549 (inactive)
27 | GCCUGUUCCGCCAUUCAUGTT against Flii | -0.2 (inactive)
28 | GGCAUCUGACGAUAAUGAUTT against Lman2l | -0.337 (inactive)
29 | GGCACAUCUCCCUAACACUTT against Mvb12b | -2.02 (active)
30 | GGUGUUAUCAGAAUUCAGATT against Cars | 2.6 (active)
31 | GGGACUAGACUUCUUCGGATT against Ddx52 | 0.186 (inactive)
32 | CCUCCUUAUCCAUAAUAUUTT against Slc35a3 | 0.727 (inactive)
33 | GGUUGAUGAGUUUAGGUUUTT against Cpsf2 | 0.264 (inactive)
34 | GGACAUUUCACAAGUCAAATT against Eloc | 1.81 (inactive)
35 | GGAAGGAUUGCCUUUAGGATT against Rbm12b2 | 0.29 (inactive)
36 | GGUAUUAUGAGACAGGAAGTT against Pax5 | -1.61 (inactive)
37 | GACCUGUUUUGUCUUUUGCTT against Ms4a4c | 1.34 (inactive)
38 | CGACCACAUGAGGAUGCAUTT against Zbtb20 | -0.974 (inactive)
39 | CCUACCAAAACGACUAUAUTT against Pnma3 | -1.29 (inactive)
40 | GGGUUGACCACUAUUUCUGTT against Olfr1338 | -1.06 (inactive)
41 | GGUGAAUUUGAUUGAUGAGTT against Ccnl2 | -2.3 (active)
42 | UUGUGAUUCCAAUUUCCCUTT against Olfr1330 | -0.32 (inactive)
43 | GGAAAGUGGACACCUUCCATT against Vezt | 1.2 (inactive)
44 | GCAAGUCUGGAUGGAUGAGTT against 1190005I06Rik | -1.54 (inactive)

Row | Sequence | z-score
45 | CCUCCAUUGAUACUCAAGUTT against Pycr1 | 0.0219 (inactive)
46 | CCACUGAUAACUCGAUUUGTT against Nrp1 | -0.228 (inactive)
47 | GGACUACCAUCGACCUUCATT against Nek2 | 1.15 (inactive)
48 | CCACAUCUGAGACUAUUCATT against Crhr1 | 2.46 (active)
49 | GGACUAGCAAGCUCUUCAGTT against Fancd2 | -0.578 (inactive)
50 | GCACCAUGAAUGGAGAUGATT against Prl2c5 | -2.56 (active)
51 | GGGCAAUUUGGACUGUUUUTT against Jam3 | -0.973 (inactive)
52 | GGAGCUAAACUCCUUGAAGTT against Slc22a4 | 2.07 (active)
53 | GAGCAUCCGCUACUUGGUATT against Nmnat1 | 0.0484 (inactive)
54 | GGUCCUUAUCGCUUGGAUGTT against Vwa8 | -0.202 (inactive)
55 | GCUUCUGUUAUGAGGCUCATT against Hif1a | -2.52 (active)
56 | GGAGCUGCUUUCAAAGCUGTT against Ccdc136 | -0.831 (inactive)
57 | GCUGGGAUGGUAUCGUUUCTT against Ripk2 | 0.559 (inactive)
58 | CCCGCAACAAUAAACCUGATT against Yif1b | -1.36 (inactive)
59 | CCUCUGUGAUUUCAUUCUUTT against Hhip | -0.991 (inactive)
60 | GGAGAGGAGACACAUCAGUTT against Gnpat | -0.067 (inactive)
61 | GGCUGCUGACAUUUUCAUCTT against Lrrc28 | 1.53 (inactive)
62 | GGCAUUCUGAAAAAAUAGCTT against Rb1cc1 | -1.55 (inactive)
63 | GGAGAAAGGCAUCUUCAAATT against Spdef | 0.0302 (inactive)
64 | GGACAAAGAAACUCAUAGGTT against A530021J07Rik | 0.737 (inactive)
65 | GCAGUGCUCUUUAGCAUAATT against Zfp689 | 1.01 (inactive)
66 | GGUGUGUGGCCAGAAAGUUTT against Sfi1 | -2.83 (active)

Row | Sequence | z-score
67 | CCCUUUCGGGCAAUGGACUTT against Olfr986 | -0.0157 (inactive)
68 | GGAACAGGACAAUGACAGUTT against Gzme | 1.43 (inactive)
69 | GGAUAAAGAAGGUAUUCUUTT against Mccc1 | -0.891 (inactive)
70 | CCAAAAUCGGGAAAGGAAATT against Ldb2 | -0.00816 (inactive)
71 | GGCACCAAUUACAAGAAAATT against V1rg10 | 0.257 (inactive)
72 | GGUGGUCUCCUACAAUGCCTT against Olfr1451 | 2.3 (active)
73 | GGUGGUCUGAGAAAUACUCTT against Czib | 2.06 (active)
74 | GCACUUAUGGUUUAGAUGUTT against Prdm8 | -0.127 (inactive)
75 | GGACUGUGAUUGUUUCAGATT against Mep1a | -0.0817 (inactive)
76 | GGAGUGUAGUAAAUGUACCTT against Ppp1r13b | 3.97 (active)
77 | CCCAAUGUUUCUAAUCAUGTT against Arhgap12 | 0.306 (inactive)
78 | GGCAUUGUUUUCAUUGUGGTT against Cldn7 | -0.0872 (inactive)
79 | GCUGAAAUAGUUGCUAAAUTT against Usp6nl | 0.443 (inactive)
80 | GGAAGGUAAUUGCUUUUAGTT against Gmeb1 | 0.533 (inactive)
81 | CGCAGACAGUUUGAGGCUGTT against Gpbp1 | -2.34 (active)
82 | GCAGUUCUGGUUCUGUCUGTT against Nudcd3 | -0.203 (inactive)
83 | GCUCAGCAAUACUUCCUACTT against Itgal | -0.188 (inactive)
84 | GGGCAUCACUUGUAAUUAATT against Bcl10 | -2.06 (active)
85 | CCCUCUCUUUGGAUACACATT against Tenm4 | -2.98 (active)
86 | GGAGAAAGUGAUUGACAUATT against Lpin2 | -0.0579 (inactive)
87 | GGCUUUUGAAGUAAAUACATT against Pcdhb14 | 2.65 (active)
88 | GGUCCUACUAUAACCUGCGTT against Gdf3 | -0.103 (inactive)

Row | Sequence | z-score
89 | GGAUGAGUUAAGUUUCUCATT against Sh3d19 | -1.57 (inactive)
90 | GGUUGUGGUCUUUGUUCUGTT against Olfr923 | -1.11 (inactive)
91 | GCGAGUACUUACUCUUCGUTT against Rpl3 | -0.355 (inactive)
92 | GACCUGAAUAAAGACUGUCTT against Cort | 0.697 (inactive)
93 | GGUCUGAGCCUUGUCUUUATT against Pdx1 | 2.92 (active)
94 | GGAAAAGUACACAAAGACCTT against Nkx2-1 | 2.16 (active)
95 | GGGUCCUAAAAAUUCAAUUTT against Decr2 | -0.106 (inactive)
96 | GGGAGAUCAUGAUAGCAGCTT against Cox5b | -0.828 (inactive)
97 | GGAGCAGAUACCCUAGCCUTT against Mtx1 | 0.698 (inactive)
98 | GGACUUUGUGGACAAAAUUTT against Ift20 | -1.64 (inactive)
99 | GGCUAAAAUAAGCAAUCUGTT against Optc | -1.35 (inactive)
100 | GGCACAUUCAUAGAACAAGTT against Znrd1as | 2.01 (active)
101 | GGAAUUCAAUGACGUGUACTT against Mapk14 | 0.493 (inactive)
102 | CCCAAAUAACAGAGAAAUGTT against St8sia6 | 0.818 (inactive)
103 | CCAAGCGAAAUCGAGGUGUTT against Omt2b | 0.931 (inactive)
104 | GGUGAAAGACCAUUUAUUUTT against Zxdc | 0.657 (inactive)
105 | GGUGGAGGUCUGGUUUAAGTT against Gsc | -0.4 (inactive)
106 | GCUAGAUAAACUCUCUCAATT against Cxcr5 | 0.73 (inactive)
107 | CGUAUGCAGAACAACAUUUTT against Klhl2 | 1.77 (inactive)
